HepG2 viability: qHTS for Inhibitors of TGF-b: Cytotox Counterscreen; HepG2 CAGA-GFP viability, ATP luminescence, 18 h; actives 0.76% (n = 410,000); Potency, µM (series often up to 46.1 µM), without a hit: top-dose activity change, negative = cytotoxicity, most hits filed as cytotoxic; AID 588856, 2011; note: potency is the fitted concentration of half-maximal effect
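HepG2 CAGA-GFP cells (1000/well, DMEM with 1% FBS) received compound, then TGF-beta at 500 pg/mL final, and were incubated 18 hours at 37 degrees C. Viability was read by CellTiter-Glo luminescence. Media-only wells were set as complete cell-killing and DMSO as no toxicity.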
TGFb inhibitor: qHTS for Inhibitors of TGF-b | HepG2 CAGA-GFP TGF-b/SMAD3 reporter, GFP fluorescence, 18 h; TGF-beta stimulated, 500 pg/mL final | Potency, µM (series often up to 46.1 µM), for the others: at the highest dose activity, negative = inhibition, most hits filed as inhibitors | actives 1.2% (n = 410,000) | AID 588855, 2011; note: potency is the fitted concentration of half-maximal effect; % is set by controls: 0 for no effect and ±100 for the full control effect; nearly all actives have a fitted effect of over 65% in size
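Inhibition of TGF-beta-driven CAGA-GFP reporter expression in HEPG2 cells is measured by cellular GFP fluorescence after 18 h stimulation with 500 pg/mL recombinant TGF-beta in 1% FBS medium at 37 degrees C.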
HT1080 IDH1KD tx: qHTS for induction of synthetic lethality in tumor cells producing 2HG: qHTS for the HT-1080-IDH1KD cell line | HT-1080 IDH1 knockdown viability, ATP luminescence, 48 h | Potency, µM (doses to about 46.1 µM), inactives show top-dose activity, negative = toxicity, hits mostly cytotoxic | actives 2% (n = 360,000) | AID 686971, 2013;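 note: potency is the fitted concentration of half-maximal effect; 0% = DMSO wells and -100% = cell-free medium wells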
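After a 2 h attachment period, IDH1KD HT-1080 cells took pin-transferred compound for 48 h at 37 °C; ATP-based luminescence after 10 min room-temperature reagent incubation reported viability.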
Giardia killer: Small Molecules that selectively kill Giardia lamblia: qHTS | actives 0.15% (n = 340,000) | Giardia lamblia trophozoite viability | activity change, % at 7.66 µM, hits read low; in the data active = activity change below about -80%; inconclusive = between about -30% and that limit;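 note: parasites exposed to compound for two days anaerobically before the ATP read; % is set by controls: 0 for no effect and ±100 for the full control effect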
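Compounds were tested on trophozoites seeded at 100 cells/well and held 48 hrs at 37 deg C anaerobically. An ATP-based luminescent kit measured the remaining live cells.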
IL1B secr inh: qHTS for Inhibitors of Inflammasome Signaling: IL-1-beta AlphaLISA Primary Screen; actives 4.7% (n = 360,000); THP-1 LPS/ATP IL-1B secretion, AlphaLISA, 16 h; hits give low values; AID 743279, 2014; activity change, % at 57.5 µM; in the data active = activity change below about -50%; inconclusive = mostly about -30% to -49%; note: % is set by controls: 0 for no effect and ±100 for the full control effect
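Secreted IL-1B measured by AlphaLISA bead assay after 16 h compound exposure of THP-1 cells; compounds (final up to 57.5 uM) added 1 h before LPS (250 ng/mL) and ATP (1.25 mM) stimulation; lower signal means less secretion.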
HT1080-NT tox: qHTS for induction of synthetic lethality in tumor cells producing 2HG: qHTS for the HT-1080-NT fibrosarcoma cell line; HT-1080-NT fibrosarcoma viability, CellTiter-Glo ATP luminescence, 48 h; Potency, µM (titrated, usually from 46.1 µM), without a hit: at the highest dose activity, negative = less viability, hits mostly cytotoxic; actives 1.6% (n = 360,000);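 note: NT is the 2HG producing partner of a matched IDH1 knockdown line; potency is the fitted concentration of half-maximal effect; 0% = DMSO-treated cells and -100% = media-only wells without cells; nearly all actives have a fitted effect of over 55% in size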
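Fibrosarcoma NT cells, 750 per well in 5% FBS RPMI, were exposed to compound for 48 hours. Viability: CellTiter-Glo luminescence.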
* = called active by the depositor; ? = inconclusive; · = not tested or not shown; [ ] = remark or other dose. Compounds with a hit are over-represented: about 6.5% of the library has one in this group of screens. Unless noted, calls come from the whole dose curve; as a rule, active = well fitted curve in the direction sought with a large enough effect; inconclusive = small, poorly fitted or top-dose-only effect, or another doubt; inactive = no such curve, though single readings can be large; an effect the other way counts as inactive or inconclusive.

SMILES	HepG2 viability	TGFb inhibitor	HT1080 IDH1KD tx	Giardia killer	IL1B secr inh	HT1080-NT tox
Cc1ccc2nc(NCCCO)nc(-c3ccccc3)c2c1	-23%	4%	?	-11	-4	?
CCc1c(C(=O)N/N=C/c2cccs2)nnn1-c1nonc1N	-13%	10%	2%	-17	0	-1%
CCCCn1nnnc1C(c1cc2ccccc2o1)N1CCN(c2cc(C)nc3ccccc23)CC1 (stereo unspecified)	·	·	?	·	-24	18µM*
COc1ccc(Nc2nnc(-c3ccc(C)c(S(=O)(=O)NCc4nc5ccccc5[nH]4)c3)c3ccccc23)cc1	35%	7.9µM*	·	·	·	·
Cc1cc(C)n(-c2nc3ccccc3c(=O)n2OCC#N)n1	-24%	?	?	5	-96*	-16%
CCN1CCN(c2nc(-c3ccccc3)c3ccccc3n2)CC1	-11%	-23%	?	-6	?	13µM*
Cc1sc2ncnc(N3CCN(S(=O)(=O)c4ccc(Br)cc4)CC3)c2c1C	14%	4%	10%	1	-12	-4%
COc1ccc2cc3c(N)nn(C(=O)c4ccccc4Cl)c3nc2c1	-26%	?	-9%	5	-65*	?
CCOC(=O)c1ccc(NC(=O)/C=C/c2cccs2)cc1	10%	4%	?	8	?	-2%
O=c1[nH]c(COc2ccccc2)nc2ccccc12	-6%	-5%	-25%	-7	-18	-10%
CN[C@H]1C[C@H]2c3[nH]c4ccc(-c5ccc(OC)cc5)cc4c3CCN2C(=O)[C@H]1[C@H](C)O	14µM*	16µM*	13µM*	·	?	8.2µM*
COc1ccc(-c2sc(Nc3ccccc3)n[n+]2-c2ccc(F)cc2)cc1Br	-33%	-5%	-24%	-8	?	?
O=S(=O)(Nc1c(S(=O)(=O)c2ccccc2)c2nc3ccccc3nc2n1C1CCCCC1)c1ccccc1	-27%	?	16µM*	-1	-69*	?
CCOC(=O)CSc1ncc(OC)c(=O)[nH]1	-1%	-12%	14%	-1	-6	23%
COc1cc(-c2cc(C(=O)N(C)Cc3ccccc3)c3ccccc3n2)cc(OC)c1OC	-30%	27%	-17%	3	-23	-7%
CCSc1ncc(/C=N/Nc2ccc([N+](=O)[O-])cc2)n1C	-6%	?	13µM*	-9	-11	13µM*
COc1cc(CNCCc2ccc(F)cc2)ccc1OCc1ccc(Cl)nc1	-84%	?	?	16	-56*	?
Fc1cccc(CCN2CCN=C2Nc2ccccc2)c1	-8%	?	-2%	0	14	-1%
Cc1cc(F)ccc1N1CCC(N2CCN(CCC(C)C)C(CCO)C2)CC1 (stereo unspecified)	-19%	7%	?	-13	-66*	18µM*
CC(C)CC(N)c1csc(Nc2ccc(C(F)(F)F)cn2)n1 (stereo unspecified)	18µM*	?	?	·	-54*	18µM*
CC(=O)Nc1ccccc1NC(=O)c1cc(C)ccc1C	5%	-13%	5%	-6	16	7%
CCCCN(C=O)c1c(CC)nc2c(OCCC)cccn12	-18%	-9%	18%	·	34	23%
Cc1ccc(C)c(NC(=O)c2cnn(-c3ccccc3)c2C)c1	-25%	5%	-4%	-9	-58*	-5%
CCCN(C(=O)Cn1nc(Cc2ccncc2)c2ccccc2c1=O)c1ccccc1C	-32%	?	·	·	·	·
Nc1nc(Sc2c([N+](=O)[O-])cc(C(F)(F)F)cc2[N+](=O)[O-])n[nH]1	-117%	?	?	5	-100*	?
SMILES	HepG2 viability	TGFb inhibitor	HT1080 IDH1KD tx	Giardia killer	IL1B secr inh	HT1080-NT tox
COc1ccc(CNC(=O)c2csc(Cc3ccc(Cl)cc3)n2)cc1	-32%	?	-2%	3	-55*	0%
O=C(CSc1ccc(-c2ccco2)nn1)c1cccc([N+](=O)[O-])c1	16%	-41%	2%	38	5	10%
COc1cc(O)c(C(CCN2CCCCC2)c2ccc3c(c2)OCO3)c(OC)c1 (stereo unspecified)	-6%	?	-19%	-13	-81*	-5%
Cn1cc(C2NC(=O)c3ccccc3N2)c2ccccc21 (stereo unspecified)	1%	-12%	8.2µM*	-9	29	4.6µM*
CCc1cc2c(cc3c(=O)n(CC(=O)NCCOC)nc(CC)n32)s1	4%	-9%	·	·	·	·
CC1COC(Cn2c3ccccc3c3ccccc32)O1 (stereo unspecified)	-3%	23%	?	5	3	?
C[C@@H](C(=O)NCc1ccc(S(C)(=O)=O)cc1)[C@H]1C[C@]1(C)[C@H](NC(=O)OCc1ccccc1)c1ccccc1	-19%	-12%	1%	-21	-9	3%
COc1cc(/C=C/C(=O)c2ccc(C)c([N+](=O)[O-])c2)cc(OC)c1O	-44%	13µM*	?	-5	?	?
CC(C)c1ccccc1OCCCCCNCCO	-34%	2%	11%[9.24 µM]	-21	-54*	?
CN1CCN(c2ccc(Nc3ccnc4cc(Cl)ccc34)cc2)CC1	-31%	-33%	21µM*	19	-90*	?
COc1ccc(C(=O)c2ccc(Br)cc2)c(OC)c1OC	-3%	-10%	-17%	19	-9	1%
CCCCCCn1c(SCCCC)nc2c1c(=O)[nH]c(=O)n2C	3%	9%	-4%	-6	3	2%
Cc1ccc(-c2nc(CS(=O)(=O)CC(=O)N3CCN(c4ccccc4)CC3)c(C)o2)cc1	-29%	11µM*	·	·	·	·
COC(=O)C1=CN(Cc2cccs2)C=C(C(=O)OC)C1c1ccc(OC)cc1OC	13%	18%	-8%	15	7	-10%
OCC1(CCCc2ccccc2)CCN(C2CCSCC2)CC1	-3%	1%	-3%	-16	-70*	-3%

Screening results: PubChem, National Center for Advancing Translational Sciences (NCATS)
